From PubChem BioAssay AID651965 (National Center for Advancing Translational Sciences (NCATS), 2013)
The whole screen tested about 340,000 compounds, of which about 6,400 (1.9%) were called active. Where a call stands in place of a potency, no number is given. About 4% were inconclusive and are not listed. Calls follow the shape of the dose curve; as a rule, active = well fitted falling curve with a large enough effect; inconclusive = small, poorly fitted or top-dose-only effect; inactive = no such curve, though single readings can be large or run the other way. The full list was thinned out, with actives kept by preference.
Also: the source files actives as falling curves though it sought activators and does not explain the sign; nearly all actives have a fitted effect of over 65% in size.
Potency is read from the fitted curve at half-maximal effect.

What follows are compounds tested against ATP-dependent Clp protease proteolytic subunit (Bacillus subtilis (strain 168)) (UniProt P80244) (assay: qHTS Assay for Activators of ClpP). Conditions: purified B. subtilis ClpP, FRET peptide cleavage, 20 min; series mostly up to 57.5 µM.
Method in brief: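 Buffer: 100 mM Tris/HCl pH8, 100 mM KCl, 0.05% low protease BSA, 2.5% glycerol, 0.01% Tween-20. ClpP 10 microg/mL final; 20 min RT; delta FRET normalized to ADEP and DMSO controls.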
In the case of COc1ccccc1N1CCN(CCCCOc2ccc(F)cc2)CC1, the Potency is reported as “inactive”. O=C1CC2(CCCC2)Oc2ccc(Cl)cc21 was tested, and the Potency was “inactive”. For COc1ccc(C(=O)OCC(=O)Nc2ccc3[nH]c(=O)[nH]c3c2)c(OC)c1OC, the Potency was “inactive”. With CCn1c(=O)c(C(=O)NCc2ccc3c(c2)OCO3)c(O)c2ccccc21 the Potency was “inactive”. CCC(=O)N1CCCC1(C)C(=O)Nc1ccc2c(c1)CCN2C(C)=O (centres undefined) was tested, and the Potency was “inactive”. CC(=O)NCCNC(=O)c1cc(-c2cccc3ccccc23)nc2ccccc12 was tested, and the Potency was “inactive”. In the case of O=C1c2cccc(OCC(=O)N3N=C(c4cccs4)CC3c3ccc(F)cc3)c2CCN1Cc1ccccc1 (centres undefined), the Potency is reported as 15.8 µM (active). In the case of N#Cc1cccc(NC(=O)c2cc(C3CCCCN3C(=O)CCc3ccccc3)on2)c1 (centres undefined), the Potency is reported as “inactive”. For Cc1ccc(OCC(=O)Nn2cnc3ccccc32)cc1, the Potency was “inactive”. In the case of COc1ccc(C(=O)Nc2nc(-c3ccc(S(=O)(=O)N4CCOCC4)cc3)cs2)cc1, the Potency is reported as “inactive”. With COCCCNC(=O)c1cccc2c(-c3ccc(O)c(OC)c3)coc12 the Potency was “inactive”. For Cc1ccc2nc(-c3ccccc3)c(CC3CCCCC3)n2c1, the Potency was “inactive”. In the case of CN(C)CCCn1c(N)c(C#N)c2nc(C#N)c(C#N)nc21, the Potency is reported as “inactive”. In the case of Cc1nc2ccccc2cc1O, the Potency is reported as 3.55 µM (active). With COC(=O)Cc1cc(=O)oc2c(C)c(O)ccc12 the Potency was 15.8 µM (active). CCn1cc(/C=C(\NC(=O)c2ccc(C)cc2)C(=O)NCCN2CCOCC2)c2ccccc21 was tested, and the Potency was “inactive”. For CCCS(=O)(=O)NC(=O)C1(C)CCCN(C(=O)c2ccnc(Cl)c2)C1 (centres undefined), the Potency was “inactive”. With COc1ccc(NC(=O)C2Cc3c(-c4ccc(Cl)cc4)ccnc3O2)cc1 (centres undefined) the Potency was “inactive”. CC(C)CC1C(=O)N(Cc2cn(CC3CCCCC3)nn2)CCS(=O)(=O)N1Cc1ccc(-c2ccc(Cl)cc2)cc1 (centres undefined) was tested, and the Potency was “inactive”. With CC(=O)OCC(C)n1c(=O)c2ccccc2n1C(C)=O (centres undefined) the Potency was “inactive”. With COC(=O)Cc1ccc(OC2(C)CCN(Cc3ccc4c(c3)OCCO4)C2)cc1 (centres undefined) the Potency was “inactive”. For Cc1ccc(-n2c(N)c(C(=O)N3CCOCC3)sc2=S)c(C)c1, the Potency was “inactive”. For Cc1nc2c(C(=O)NCc3ccc4c(c3)OCO4)c[nH]n2c(=O)c1Cc1ccccc1F, the Potency was 31.6 µM (active). For Oc1ccc(Br)cc1C1C=C(c2ccc3c(c2)OCO3)NC(c2ccc(Cl)cc2)N1 (centres undefined), the Potency was “inactive”. In the case of COCCNC(=O)C1(C)CCCN(Cc2cccc(F)c2)C1 (centres undefined), the Potency is reported as “inactive”. In the case of CC1=CC(C)(C)Nc2ccc(OC(=O)C(Cc3ccccc3)N3C(=O)C4CCCCC4C3=O)cc21 (centres undefined), the Potency is reported as 31.6 µM (active). In the case of CC1(C(=O)NS(=O)(=O)c2cccc(F)c2)CCN1C(=O)c1cccc2ccccc12 (centres undefined), the Potency is reported as “inactive”. In the case of Cc1ccc(O)c(CCc2ccccc2)n1, the Potency is reported as 28.2 µM (active). In the case of C[C@@H]1CC2=C(C(=O)OC(C)(C)O2)[C@@H](C2CC2)O1, the Potency is reported as “inactive”. In the case of CCOc1ccc(CC(=O)NC2CCN(Cc3ccccc3)CC2)cc1, the Potency is reported as “inactive”. For CC(C)(C)NC(=O)C(c1ccco1)N(Cc1ccc2c(c1)OCO2)C(=O)Cn1nnc2ccccc21 (centres undefined), the Potency was “inactive”. With CC1CCN(C(=O)COC(=O)c2cc(=O)[nH]c3ccccc23)CC1 the Potency was “inactive”. For O=S(=O)(c1cccc(C(F)(F)F)c1)N1c2ccccc2-n2cccc2C1c1cccnc1 (centres undefined), the Potency was “inactive”. COc1nc(NCc2ccc(Cl)cc2)nc(OC)n1 was tested, and the Potency was “inactive”. For O=[N+]([O-])c1cccc2ncccc12, the Potency was “inactive”. For CCn1c2ccccc2c2cc(NC(=O)COc3ccc(C)cc3C)ccc21, the Potency was “inactive”. In the case of COc1cccc(C(NC(C)=O)c2nc(-c3ccccc3OC)cs2)c1 (centres undefined), the Potency is reported as “inactive”. CCOc1ccc(C(=O)NC2CCN(S(=O)(=O)CC)CC2)cc1 was tested, and the Potency was “inactive”. For CC(C)(C)CC(=O)Nc1nc(C(N)Cc2ccc(C(F)(F)F)cc2)cs1 (centres undefined), the Potency was “inactive”. With CCOC(=O)C(=Cc1ccccc1)C(=O)c1ccccc1 the Potency was “inactive”. In the case of Cc1ccc(-c2cnc(NCc3ccc(C(C)C)cc3)n2C)cc1, the Potency is reported as 28.2 µM (active). Cc1nnc(SCC(=O)N2c3ccccc3C(C)(c3ccc(Cl)cc3)CC2(C)C)s1 (centres undefined) was tested, and the Potency was 31.6 µM (active). O=C(NC(c1ccc(-c2ccccc2)cc1)c1cnccn1)C1CCN(CCOc2ccc(Cl)cc2Cl)CC1 (centres undefined) was tested, and the Potency was “inactive”. CN1CCN(S(=O)(=O)c2ccc(N3CCN(c4ccccc4O)CC3)c([N+](=O)[O-])c2)CC1 was tested, and the Potency was “inactive”. In the case of O=C(Nc1ccc([N+](=O)[O-])cc1)c1cnn2c1NC(=C1CC1)C=C2C(F)F, the Potency is reported as “inactive”. CCC1OC(C2CC2)CC2=C1C(=O)OC(C)(C)O2 (centres undefined) was tested, and the Potency was “inactive”. COc1cc2cc(CN(CCN3CCCC3)C(=O)Nc3ccccc3Cl)c(=O)[nH]c2cc1OC was tested, and the Potency was 3.16 µM (active). O=C(CSc1nnc(-c2ccco2)o1)NCC(=O)c1ccccc1 was tested, and the Potency was “inactive”. For CCOC(=O)c1ccc(-n2c(CCC(=O)O)ccc2-c2ccccc2)cc1, the Potency was “inactive”. With CN(CCc1ccccn1)C1CCCN(S(=O)(=O)c2ccccc2Cl)C1 (centres undefined) the Potency was “inactive”. In the case of CCOC(=O)C1CCCN(C(=O)c2cc(-c3cccs3)oc2C)CC1 (centres undefined), the Potency is reported as “inactive”. In the case of COc1ccc(-n2nnnc2-c2nc3ccccc3s2)cc1, the Potency is reported as 28.2 µM (active). For O=C(COC(=O)/C=C/c1ccc(Cl)cc1)NC1CCS(=O)(=O)C1 (centres undefined), the Potency was “inactive”. For CCC(C)(C)NC(=O)C(c1cccn1C)N(Cc1ccc(C)cc1)C(=O)Cn1nnc2ccccc21 (centres undefined), the Potency was 31.6 µM (active). For COc1ccc(C(=O)N2CCC(C(=O)Nc3ccc(C)cc3)CC2)cc1, the Potency was “inactive”. In the case of CCc1nc2ccc(C(=O)N3CCN(c4cccc(Cl)c4)CC3)cc2nc1CC, the Potency is reported as “inactive”. In the case of CC(C)(C)OC(=O)N(Cc1ccccc1)Cc1ccc(OCc2cccc(NC(=O)c3ccccc3)c2)cc1, the Potency is reported as “inactive”. In the case of CCOC(=O)c1c(-c2ccc(OC)cc2)oc2ccc(OCc3ccc(C(=O)OC)cc3)cc12, the Potency is reported as “inactive”. With COc1cccc(C(=O)OCc2cc(=O)oc3c(C)c(C)ccc23)c1OC the Potency was “inactive”. O=C(Cn1nc(Cc2cccnc2)c2ccccc2c1=O)N1CCN(c2ccccc2F)CC1 was tested, and the Potency was “inactive”. CC(C)NC(=O)c1nn(-c2ccccc2F)nc1CO was tested, and the Potency was “inactive”. In the case of C[C@@H]1CN([C@H](C)CO)C(=O)CCCn2nncc2CO[C@@H]1CN(C)S(=O)(=O)c1cccc(C#N)c1, the Potency is reported as “inactive”. For Cc1ccc(C2C=C(c3ccc(Cl)cc3)Nc3nc(NC(=O)CCC(=O)O)nn32)cc1 (centres undefined), the Potency was 6.31 µM (active). For CC(=O)Nc1cccc(C(=O)OCC(=O)c2ccc3c(c2)OCO3)c1, the Potency was 12.6 µM (active). With COc1ccc(-c2cc(NC=O)c3ncc(-c4ccccc4)n3c2)cc1OC the Potency was “inactive”. With CC[C@@H]1CC2=C(C(=O)OC(C)(C)O2)[C@@H](CC)O1 the Potency was “inactive”. Cn1c(=NC(=O)c2ccc3c(c2)OCCO3)sc2cc(S(C)(=O)=O)ccc21 was tested, and the Potency was 12.6 µM (active). In the case of NC1=CC(=O)C(=O)c2cccnc21, the Potency is reported as “inactive”. With CCOc1ccc(CCN2C(=O)C(=O)N([C@@H](CC(C)C)CN3CCC[C@H]3CN3C(=O)C(=O)NC[C@@H]3Cc3ccccc3)C[C@@H]2CC(C)C)cc1 the Potency was “inactive”. For Cc1ccc(S(=O)(=O)N2CCN(c3nc(-n4cnc5ccccc54)nc4ccccc34)CC2)cc1, the Potency was “inactive”. For CCCOC(=O)Cc1c(O)c2ccccc2[nH]c1=O, the Potency was 25.1 µM (active). In the case of COc1cc(C=C(OC(C)=O)c2ccc3c(c2)OCO3)cc(OC)c1OC, the Potency is reported as “inactive”. CCOc1ccc(NS(=O)(=O)c2ccc(C(=O)NC3CCN(Cc4ccccc4)CC3)cc2)cc1 was tested, and the Potency was 28.2 µM (active). Cc1cc(=O)oc2cc(NC(=O)C3CC(=O)N(Cc4ccccc4)C3)ccc12 (centres undefined) was tested, and the Potency was “inactive”. In the case of CCc1nc2ccc(C(=O)N3CCN(S(=O)(=O)CC)CC3)cn2c1N(C=O)CCC(C)C, the Potency is reported as “inactive”. CCOC(=O)C1CCCN(C(=O)c2ccc(N(C)C)cc2)CC1 (centres undefined) was tested, and the Potency was “inactive”. In the case of Cc1ccccc1CN1C(=O)CSCC1(C)C(=O)Nc1c(C)cccc1C (centres undefined), the Potency is reported as “inactive”. For c1ccc(-n2nc3ccccc3n2)cc1, the Potency was 25.1 µM (active). For CCc1nc2c(OCCOc3ccccc3)cccn2c1N(C)C(=O)c1ccccc1F, the Potency was “inactive”. With COC(=O)[C@]12CCCCC=C1N(Cc1cccc3ccccc13)C(=O)[C@H](CC(=O)N1CCOCC1)C2 the Potency was “inactive”. CC(=O)Nc1cccc(Nc2ccc(C#N)cc2)c1 was tested, and the Potency was “inactive”. With Cc1ccccc1-c1csc(C(O)c2cccc(Cl)c2)n1 (centres undefined) the Potency was “inactive”. COC(=O)c1ccc2nc(-c3cccc(Br)c3)c(Cc3ccc(OC)cc3C)n2c1 was tested, and the Potency was “inactive”. For CC(=O)NC(c1ccccc1)c1nc(-c2ccccc2C)cs1 (centres undefined), the Potency was “inactive”. In the case of CC1(c2cccc(Br)c2)NC(=O)N(CC(=O)NCCC2=CCCCC2)C1=O (centres undefined), the Potency is reported as “inactive”. With CCC(C(=O)NCc1cccnc1)n1nc(C)c2sc3ccccc3c2c1=O (centres undefined) the Potency was “inactive”. With O=C(Nc1ccc2c(c1)OCCO2)C1CCCC1 the Potency was “inactive”. In the case of CC(Oc1ccccc1[N+](=O)[O-])C(=O)N/N=C/c1ccoc1 (centres undefined), the Potency is reported as “inactive”. For CCOC(=O)c1ccc(NC(=O)CNC(=O)c2ccco2)cc1, the Potency was “inactive”. CN(C)c1ccc(/C=N\Nc2ccc([N+](=O)[O-])cc2[N+](=O)[O-])cc1Cl was tested, and the Potency was “inactive”. In the case of Cc1cccc(-n2c(N)c(C(=O)N3CCN(C)CC3)sc2=S)c1, the Potency is reported as 17.8 µM (active). For C#CCNC(=O)C[C@@H]1C[C@@]2(C(=O)OCC)CCCC=C2N(Cc2ccco2)C1=O, the Potency was “inactive”. In the case of Cc1ccc2[nH]c3c(=O)n(Cc4ccccn4)cnc3c2c1, the Potency is reported as 31.6 µM (active). With O=C(Nc1ccccc1)N1CCN(C2c3ccccc3-c3ccccc32)CC1 the Potency was 31.6 µM (active). O=C(NCc1ccccc1)C(c1ccc(F)cc1)N1CCN(C(=O)C2CCCO2)CC1 (centres undefined) was tested, and the Potency was “inactive”. For COCCn1c(=S)[nH]c2cc(C(=O)NCCc3ccc(OC)c(OC)c3)ccc2c1=O, the Potency was “inactive”. In the case of O=[N+]([O-])c1ccc(N/N=C2/CCCCC2c2ccccn2)c([N+](=O)[O-])c1 (centres undefined), the Potency is reported as “inactive”. COC(=O)[C@@]12C[C@@H](CC(=O)N3CCC(c4ccccc4)CC3)C(=O)N(Cc3ccccc3)C1=CCC(C)(C)C2 was tested, and the Potency was “inactive”. In the case of CCOc1ccc(CCN2C(=O)C(=O)N([C@@H](Cc3ccc(O)cc3)CN3CCC[C@H]3CN3C(=O)C(=O)NC[C@@H]3CC(C)C)C[C@@H]2Cc2ccccc2)cc1, the Potency is reported as “inactive”.
